For 35 compounds, growth results are on record in PubChem BioAssay (NCI).

About 83,000 compounds went through this panel and 20% of them were active in at least one assay; those are over-represented in the sample as a whole.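 Activity criterion: percent growth below 10, measured after cells in 96-well plates were exposed to a single compound concentration for 48 hours.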 Activity calls are given as the source filed them.

The test system of one experiment is HOP-92 NSCLC. Nature of the experiment: NCI-60 one-dose screen, 48 h (100 = growth as untreated, 0 = no growth, -100 = all killed). The conditions noted are these: 10 µM unless noted.
As to `COc1ccc(/C=C/c2nc3ccccc3n3c(-c4cccc([N+](=O)[O-])c4)nnc23)cc1`, the growth was -48.7% (active).

On to `Cc1ccc(C(=O)Nc2cc(-c3ccncc3)cc(C(F)(F)F)c2)cc1C#Cc1cnc2cccnn12`, for which the growth was 31.7% (inactive). Still for that read-out and setting: the value for `COc1ccc(N=Nc2c(N)nn3c(N)c(C#N)c(-c4ccccc4)nc23)cc1` was -9.66% (active). Same read-out and setting: the value for `N#Cc1ccc(C(=O)NNC(=O)CSc2nc3sc4c(c3c(=O)n2-c2ccc(Cl)cc2)CCCC4)cc1` was 45.6% (inactive); that for `CCCCCCCCc1ccc(C(=O)Nc2cccc(O)c2)cc1` was -4.35% (active); that for `COc1ccc(/C=C/C(=O)c2ccc(OC)c(S(N)(=O)=O)c2)c(C(F)(F)F)c1` was 6.4% (active).

For `C#CCN(C)CCCOc1ccc(N(CC)C(=O)c2cc(C(C)C)c(O)cc2O)cc1Cl`, the growth was -44.6% (active). Same read-out and setting: the value for `CC1=C(C(=O)OCc2ccccc2)C(c2ccc(N(C)C)cc2)n2c(nc3ccccc32)N1` (stereo not given) was 73.5% (inactive); that for `Cc1ccc(C2CC(c3ccc(NC(=O)Nc4ccccc4)cc3)=NN2c2ccc(S(N)(=O)=O)cc2)cc1` (stereo not given) was -81.3% (active).

The next experiment relates to NCI-H522 lung. The description is as above. The conditions noted are these: 10 µM unless noted.
For the compound `Cc1ccc(C(=O)Nc2cc(-n3cnc(F)c3)cc(C(F)(F)F)c2)cc1C#Cc1cnc2cccnn12`, the growth is 64.6% (inactive).

`O=C(N/N=C/c1ccc(-c2cccc([N+](=O)[O-])c2)s1)c1[nH]c2ccc(Br)cc2c1-c1ccccc1`: the growth was 66.5% (inactive). The same measure, in the same setting: the value for `Nc1cc2ccccc2c(=O)n1NC(=O)c1ccccc1` was 89.3% (inactive); that for `C[C@@H]1[C@H]2C[C@@H](C[C@H]1NCc1nc3ccccc3n1C1CCCCCC1)C2(C)C` was 22.9% (inactive); that for `COc1cc2cc(C(=O)N3C[C@@H](CCl)c4c3cc(OC(=O)N(CCC(=O)N3CCN(C)CC3)[C@H]3CCSSC3)c3ccccc43)[nH]c2c(OC)c1OC` was -80.5% (active).

On to `Cc1cn(-c2cc(NC(=O)c3ccc(C)c(-n4cc(-c5cnc6cccnn56)nn4)c3)cc(C(F)(F)F)c2)cn1`, for which the growth was 81.4% (inactive). Regarding `Cn1cc(-c2cc(N)n3nc(-c4c[nH]c5ccc(F)cc45)cc3n2)c2cccnc21`, the growth was -68.8% (active). On the same count and under the same terms, the value for `FC(F)(F)c1cc2c(Cl)ncnc2n1CCN1CCOCC1` was -80.3% (active). Same read-out and setting: the value for `CCOC(=O)/C(F)=C/C1CC1C1CCN(C(=O)OC(C)(C)C)CC1` (stereo not given) was 104% (inactive); that for `O=C(Nc1ccc(-c2ccc3c(c2)NC(=O)/C3=C\c2ccc[nH]2)cc1)Nc1cccc(Cl)c1` was -51.7% (active); that for `O=Cc1cncc(-c2ccc3ncnc(N4CCc5cc(F)c(Cl)cc54)c3c2)c1` was 59% (inactive). Same read-out and setting: the value for `Fc1ccc(F)c(CNc2nc(SCCN3CCOCC3)nc3c2cnn3CC(Cl)c2ccc(Br)cc2)c1` (stereo not given) was 37.6% (inactive); that for `Cc1nc(N)ncc1-c1ccc2ncnc(N3CCc4cc(F)c(Cl)cc43)c2c1` was 68.2% (inactive); that for `O=C(Cn1c(/C=C/c2ccc([N+](=O)[O-])cc2)nc2ccccc2c1=O)Nc1ccccc1` was 79.5% (inactive). Take `Nc1nc2cc(-c3ccc4ncnc(NCc5ccccc5)c4c3)ccc2o1`: the growth was -12.1% (active). Turning to `COc1ccc(-c2nc3ccc(-c4nnc(SCc5ccccc5)o4)cc3[nH]2)cc1`, the growth is -16.2% (active).

With `O=C(OCCOCCO)N(c1cccc(Br)c1)c1nc(SCCN2CCOCC2)nc2c1cnn2CC(Cl)c1ccc(Br)cc1` (stereo not given), the growth was -40.9% (active). In the case of `Oc1ccc(Cl)c(Nc2nc(SCCN3CCOCC3)nc3c2cnn3CC(Cl)c2ccc(Br)cc2)c1` (stereo not given), the growth is 22.2% (inactive). On the same count and under the same terms, the value for `O=C1/C(=C/C=C/c2ccco2)SC(=S)N1CC(=S)C1C=CS(=O)(=O)C1` (stereo not given) was 32.5% (inactive). `COC(=O)c1cc(C(=O)CBr)n2c1ccc1c3ccccc3ccc12`: the growth is 59.1% (inactive). On the same count and under the same terms, the value for `Cc1ccc(-c2cc(C(=O)N=Nc3c(O)[nH]c4ccc(F)cc34)c3ccccc3n2)cc1` was 25.5% (inactive); that for `Nc1cc(-c2c[nH]c3ccc(F)cc23)nc2cc(-c3c[nH]c4ccccc34)nn12` was -49.9% (active).

For `COc1cc(NC(=O)CSc2nnc(-c3ccc(-c4nc5ccc(Cl)cc5[nH]4)cc3)o2)cc(OC)c1OC`, the growth is 35% (inactive). As to `COc1ccc(C(=O)NNC(=O)CSc2nc3sc4c(c3c(=O)n2-c2ccc(Cl)cc2)CCCC4)cc1`, the growth is 59% (inactive). Still for that read-out and setting: the value for `CN(CCSSCCN1CCOCC1)C(=O)Oc1cc2c(c3ccccc13)[C@H](CCl)CN2C(=O)c1cc2cc(OCCCN3CCC3)ccc2[nH]1` was -66.4% (active); that for `O=C(Cc1c(-c2ccccc2[N+](=O)[O-])n(-c2ncnc3c2c(-c2ccccc2)c(-c2ccccc2)n3Cc2ccccc2)[nH]c1=O)c1ccc(Cl)c(Cl)c1` was -10.1% (active).
